Test results from PubChem BioAssay AID1362 (SRMLSC, 2008).
The whole screen tested about 190,000 compounds, of which about 4,000 (2.1%) were called active. This is one part of a sample in which actives are shown more often than they occur. Cut-off read from the data, not from the text of the source: active = inhibition above about 58%; inactive = the rest, inconclusive results apart; tested in S. cerevisiae.

Assay: growth inhibition of WT strain, primary screen, mitochondrial fusion inhibitor project, WT and mutant strains, chemical genetic (AID 1362)
Conditions: mitochondrial fusion phenotypic screen, at 10 µM
[1] = WT strain, growth inhibition, stronger effect = higher value

| SMILES | inhibition [1] | inhibition (mutant strain inhibition) [%] |
| --- | --- | --- |
| O=C(Nc1ccccc1Cl)c1ccc2nsnc2c1 | -2.83% (inactive) | -10.8 |
| Cc1ccc(NC(=S)N(Cc2ccco2)C(C)c2cccs2)cc1 (configuration not stated) | 75.8% (active) | 51.5 |
| OCCC1CN(Cc2cccc(O)c2)CCN1CCc1ccccc1 (configuration not stated) | 9.78% (inactive) | 8.67 |
| CC1CC(C)CN(CCC(=O)Nc2ccc3c(c2)CCC3)C1 (configuration not stated) | 2.25% (inactive) | 2.32 |
| O=C(NC1(C(F)(F)F)NC(=O)N(C2CCCCC2)C1=O)c1ccco1 (configuration not stated) | -16.6% (inactive) | -15.1 |
| CC(C(=O)N=Nc1c(O)n(C)c2ccc(Br)cc12)n1cnc2ccccc2c1=O (configuration not stated) | 17.8% (inactive) | 30.6 |
| Cc1cccc2cc3c(N)c(C(=O)N4CCCc5ccccc54)sc3nc12 | 62.1% (active) | 57.1 |
| COc1ccccc1NC(=O)C1=C(C)Nc2nnnn2C1c1cccc(Br)c1 (configuration not stated) | -12.6% (inactive) | -7.01 |
| COc1ccc(C(=O)CSc2nnc(-c3ccco3)o2)cc1 | -6.52% (inactive) | -35.3 |
| COc1ccc(N2CCN(CCNC(=O)CCN3C(=O)COc4ccccc43)CC2)cc1 | -0.99% (inactive) | 42.7 |
| COc1ccccc1CC(=O)Nc1ccc([N+](=O)[O-])cc1OC | -6.53% (inactive) | -1.24 |
| Cc1ccc(S(=O)(=O)N(C)CC(=O)OCC(=O)N2CC(=O)Nc3ccccc32)cc1 | -2.48% (inactive) | -6.41 |
| Cc1ccc(N(C(=O)c2sc(C)nc2C)C(C(=O)NC(C)(C)C)c2ccncc2)cc1 (configuration not stated) | -8.21% (inactive) | 7.16 |
| CN(C)c1ccc(/C=N/NC(=O)C(O)c2ccc(Br)cc2)cc1 (configuration not stated) | -4.38% (inactive) | 1.15 |
| CN(C)S(=O)(=O)c1cccc(NC(=O)COC(=O)/C=C/c2cccs2)c1 | 0.4% (inactive) | -0.76 |
| CC(=O)Nc1cc(C(=O)O)ccc1S(=O)(=O)c1ccc(Cl)cc1 | 8.84% (inactive) | 41.8 |
| Cc1cccc(NC(=S)NCCN(C2CCCCC2)C2CCCC2)c1 | 6.36% (inactive) | -17.7 |
| COc1cc(Cl)c(C)cc1NC(=O)CSc1nnc(-c2ccco2)n1CC(C)C | 63.4% (active) | 39.5 |
| NS(=O)(=O)c1ccc(CCNC(=S)Nc2ccc(S(N)(=O)=O)cc2)cc1 | -5.98% (inactive) | -14.5 |

| SMILES | inhibition [1] | inhibition (mutant strain inhibition) [%] |
| --- | --- | --- |
| O=C(NNS(=O)(=O)c1ccc(F)cc1)c1cnccn1 | -14.2% (inactive) | 8.1 |
| Cc1ccc(N(CC(=O)Nc2cccc(N(C)S(C)(=O)=O)c2)S(C)(=O)=O)cc1 | 0.56% (inactive) | -23 |
| Cc1ccc(NC(=O)OCc2cncs2)cc1 | -3.01% (inactive) | 3.18 |
| COc1ccc(C2CC(c3cccs3)=NN2C(=O)CSc2nnc(N)s2)cc1OC (configuration not stated) | -8.12% (inactive) | -5.34 |
| CCC(C(=O)Nc1ccc2c(c1)OCCO2)c1ccccc1 (configuration not stated) | -3.34% (inactive) | -11.8 |
| C=CCC(CC=C)(C(N)=O)c1ccccc1 | -18.5% (inactive) | 6.11 |
| S=C(NCCc1ccccc1)N1CCCCC1 | 8.05% (inactive) | 12.7 |
| Cc1cc(C)nc(Nc2cc([N+](=O)[O-])ccc2C)n1 | -4.85% (inactive) | 9.39 |
| COC(=O)CCNC(=O)c1ccc2[nH]c(C)c(C)c2c1 | 3.23% (inactive) | -1.22 |
| Cc1nn(-c2ccc([N+](=O)[O-])cc2)c(N)c1-c1ccccc1 | 6.29% (inactive) | -26 |
| c1ccc2c(NCC3CCCO3)nc(-c3ccncc3)nc2c1 (configuration not stated) | -20% (inactive) | -11 |
| CC1CCN(C(=S)c2cccc([N+](=O)[O-])c2)CC1 | 7.85% (inactive) | 23 |
| CCOc1cccc(OCCCOc2cccc3cccnc23)c1 | 60.8% (active) | 26 |
| CC(=O)Nc1nc2ccccc2n1Cc1ccc(C)cc1 | 15.3% (inactive) | 15.5 |
| CCC(C)(C)c1ccc(OCC(=O)N(C)C)c(C(C)(C)CC)c1 | 79.9% (active) | 14.1 |
| CCCn1c(=S)[nH]c2ccc(C(F)(F)F)cc21 | 2.77% (inactive) | 12.1 |
| O=c1cc(CSc2ccc(Cl)cc2)nc(N2CCOCC2)[nH]1 | 10.4% (inactive) | -7.43 |
| O=C(c1ccccc1)c1ccc2nc(N3CCCCC3)c3nncn3c2c1 | 60.2% (active) | 50.8 |
| CCOCCCNC(=O)C(NC(=O)Cc1c[nH]c2ccccc12)c1ccc(OC)cc1 (configuration not stated) | -1.73% (inactive) | 8.23 |

| SMILES | inhibition [1] | inhibition (mutant strain inhibition) [%] |
| --- | --- | --- |
| c1ccc(Nc2nc(N3CCOCC3)c3ccccc3n2)cc1 | 44.7% (inactive) | 45.5 |
| Cc1ccc(S(=O)(=O)N(C)C)cc1NC(=O)COC(=O)C1COc2ccccc2O1 (configuration not stated) | -0.23% (inactive) | -14.6 |
| O=S(=O)(NCc1ccccc1)c1ccc(S(=O)(=O)N2CCCC2)cc1 | 5.86% (inactive) | -0.28 |
| CC1(C)CC2CC(C)(CN2c2ncnc3ccc(Br)cc23)C1 (configuration not stated) | 64.4% (active) | 47.6 |
| CC(C)NC(=S)NN=C1CCCCCCCCCCC1 | 69.5% (active) | 53.1 |
| CC(CC(=O)O)C(=O)c1ccc(Cl)c([N+](=O)[O-])c1 (configuration not stated) | -16.5% (inactive) | -4.59 |
| COc1ccnc(Oc2ccccc2)c1-c1ncn[nH]1 | 3.65% (inactive) | 2.35 |
| CC1CC(=S)Nc2ccccc2N1Cc1ccccc1 (configuration not stated) | 65.9% (active) | 26.3 |
| O=C(Nc1ccccc1)c1nnsc1S(=O)(=O)c1ccc(Cl)cc1 | 98.5% (active) | 97.8 |
| Cc1ccc(-c2csc(NC(=O)c3cnccn3)n2)cc1C | -10.3% (inactive) | 14.6 |
| Cc1ccc(S(=O)(=O)Cc2cc(-c3ccc(Cl)cc3)no2)cc1 | 17.1% (inactive) | 12.1 |
| Cc1ccc2nsnc2c1S(=O)(=O)N1CCCC1C(=O)O (configuration not stated) | 2.57% (inactive) | -0.55 |
| CCCCN(CC(=O)NC(C)(C)C)C(=O)C(=O)Nc1ccc2c(c1)OCCO2 | -14.6% (inactive) | 11 |
| Cc1cc(C)c(C2C3=C(Nc4c2c(C)nn4-c2ccccn2)c2ccccc2C3=O)c(C)c1 (configuration not stated) | 78.7% (active) | 55 |
| COc1ccccc1CSc1nc2ccccc2[nH]1 | -4.85% (inactive) | -2.06 |
| Cc1ccc2nc(C)cc(N/N=C/c3ccc(F)cc3)c2c1 | 6.16% (inactive) | 21 |
| OCCCC1CCCCN1Cc1nc(Cc2ccccc2Cl)no1 (configuration not stated) | -11.6% (inactive) | -5.21 |
| Cc1cc(OCCOc2cccc3cccnc23)c(C)cc1Cl | 14.6% (inactive) | 20.4 |
